This is a sample that favours compounds with a hit; in the whole collection about 7% have one here.
IL1B secr inh: qHTS for Inhibitors of Inflammasome Signaling: IL-1-beta AlphaLISA Primary Screen | THP-1 LPS/ATP IL-1B secretion, AlphaLISA, 16 h; hits give low values | activity change, % at 57.5 µM | hit rate 4.7% among 360,000 | AID 743279, 2014; in the data active = activity change below about -50%; inconclusive = mostly about -30% to -49%; also: % is scaled to controls: 0 for no effect and ±100 for the full control effect
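Secreted IL-1B measured by AlphaLISA bead assay after 16 h compound exposure of THP-1 cells; compounds (final up to 57.5 uM) added 1 h before LPS (250 ng/mL) and ATP (1.25 mM) stimulation; lower signal means less secretion.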
DRD3 antagonist: qHTS of D3 Dopamine Receptor Antagonist: qHTS; D(3) dopamine receptor (Homo sapiens), P35462; D3R cells, DiscoveRx beta-arrestin luminescence, antagonist mode; hits give low values; max response, negative = inhibition, %; hit rate 2.5% among 360,000; AID 652054, 2013; in the data active = max response below about -50%; inconclusive = no clear call, values can overlap the other calls; also: % is scaled to controls: 0 for no effect and ±100 for the full control effect
Target sequence (P35462 whole entry, looked up): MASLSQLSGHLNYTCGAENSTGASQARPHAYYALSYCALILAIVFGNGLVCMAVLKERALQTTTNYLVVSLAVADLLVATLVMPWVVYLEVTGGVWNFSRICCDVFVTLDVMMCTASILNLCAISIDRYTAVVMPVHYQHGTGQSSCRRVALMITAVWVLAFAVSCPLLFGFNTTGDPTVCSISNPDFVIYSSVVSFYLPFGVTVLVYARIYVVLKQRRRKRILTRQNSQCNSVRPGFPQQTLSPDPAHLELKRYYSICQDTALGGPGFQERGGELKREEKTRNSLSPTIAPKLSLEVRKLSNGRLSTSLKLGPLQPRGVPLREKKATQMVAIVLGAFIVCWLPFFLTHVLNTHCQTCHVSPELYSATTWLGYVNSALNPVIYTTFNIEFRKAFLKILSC
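Cells plated overnight at 1500 cells/well, then exposed to library compounds with dopamine controls for 90 minutes at 37 degrees C. DiscoveRx reagent added for 30–60 minutes at room temperature; luminescence read, quantitative HTS format.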
ATXN2 expr inh: Primary qHTS for Inhibitors of ATXN expression | Potency, µM (titrated, usually from 57 µM), inactives show at the highest dose activity change, negative = inhibition, most hits filed as inhibitors | HEK-293 ATXN2-luciferase reporter, luminescence, 24 h | AID 1745845, 2022 | hit rate 0.72% among 360,000; also: potency is read from the fitted curve at half-maximal effect; % is scaled to controls: 0 for no effect and ±100 for the full control effect; nearly all actives have a fitted effect of over 55% in size
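ATXN2-luciferase reporter cells (luciferase flanked by upstream and downstream ATXN2 gene portions) were treated 24 h at 37 °C with compounds at up to 57 uM. SteadyGlo luminescence gave expression; GF-AFC fluorescence gave viability.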
ATXN viability: Viability Counterscreen for Primary qHTS for Inhibitors of ATXN expression; S2 cells (HEK-293 line with an ATXN2-luciferase reporter) viability, CellTiter-Fluor protease fluorescence, 24 h; Potency, µM (series often up to 56.7 µM), hits mostly cytotoxic; hit rate 0.49% among 400,000; AID 651635, 2014; also: potency is read from the fitted curve at half-maximal effect; nearly all actives have a fitted effect of over 40% in size
DRD3 agonist: qHTS of D3 Dopamine Receptor Agonist: qHTS. AID 652048, 2013. D3R DiscoveRx beta-arrestin cells, luminescence, 90 min. hit rate 0.58% among 410,000. max activation, %. D(3) dopamine receptor (Homo sapiens), P35462; in the data active = max activation above about 30%; also: 0% is about no effect
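Agonist-mode cell screen: cells plated at 1500/well and incubated overnight at 37 °C, then exposed to library compounds for 90 min at 37 °C. Detection reagent was added for 30–60 min at room temperature, and luminescence was read.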
a7 integrin act: qHTS for Activators of Integrin-Mediated Alleviation for Muscular Dystrophy. Potency, µM (doses to about 38.3 µM), without a hit: top-dose activation, hits mostly activators. alpha7betagal myoblasts, beta-gal FDG fluorescence, 48 h. AID 624291, 2012. hit rate 0.064% among 350,000;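 also: potency is read from the fitted curve at half-maximal effect; 100% = response of the positive control SU9516; nearly all actives have a fitted effect of over 60% in size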
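alpha7betagal+/- myoblasts (passage 13, 250/well) treated 48 h at 37C with compounds at 1:260 dilution of DMSO stock. Lysed, then beta-galactosidase activity read as FDG fluorescence (ex 480/em 540) after 30 min, with pre-read for autofluorescence.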
* marks the source's active call; other numbers are inactive results; ! = a repeat was not active; [ ] = dose if it differs, or a comment. Unless noted, calls follow the shape of the dose curve; as a rule, active = well fitted curve in the direction sought with a large enough effect; inconclusive = small, poorly fitted or top-dose-only effect, or another doubt; inactive = no such curve, though single readings can be large; an effect the other way counts as inactive or inconclusive.

Cc1ccccc1N=CC1=C(O)c2ccccc2C1=O was read as IL1B secr inh -8, DRD3 antagonist -19, ATXN2 expr inh inconclusive, ATXN viability inconclusive, DRD3 agonist -10 and a7 integrin act inconclusive.
Screening NC(=O)C1CCN(C2=C(NS(=O)(=O)c3ccc(Br)cc3)C(=O)c3ccccc3C2=O)CC1 returned IL1B secr inh 41, DRD3 antagonist -25, ATXN2 expr inh inconclusive, ATXN viability inconclusive, DRD3 agonist -7 and a7 integrin act 0%.
For Cc1nn(C)cc1C1C(C#N)=C(N)N(c2ccc(F)c([N+](=O)[O-])c2)C2=C1C(=O)CCC2 (stereo not given) the results were IL1B secr inh -66*, DRD3 antagonist -1, ATXN2 expr inh -16%, ATXN viability inactive, DRD3 agonist 7 and a7 integrin act -47%.
Screening CC(=O)N1CCN(S(=O)(=O)c2ccc(F)c(Cl)c2)CC1 returned IL1B secr inh -1, DRD3 antagonist -11, ATXN2 expr inh -11%, DRD3 agonist -5 and a7 integrin act -8%.
For COc1ccc(O)c(CN2CCOc3c(cc(-c4cccc(OC)n4)cc3OC)C2)c1 the results were ATXN viability inactive.
For CCC(=O)Nc1cccc(-c2nnc(SCC(=O)c3ccccc3)n2C)c1 the results were IL1B secr inh 16, DRD3 antagonist -52*, ATXN2 expr inh 36%, ATXN viability inactive, DRD3 agonist -8 and a7 integrin act -20%.
CCN(Cc1ccccc1)C(c1cc2cc(C)cc(C)c2[nH]c1=O)c1nnnn1CCOC (stereo not given) was read as IL1B secr inh -52*, DRD3 antagonist 19, ATXN2 expr inh 1%, ATXN viability inactive, DRD3 agonist -3 and a7 integrin act 14%.
Screening CCn1cc2nc(SCc3cc(C)ccc3C)n(Cc3ccc(OC)cc3)c(=O)c2n1 returned ATXN2 expr inh -3%, ATXN viability inactive and DRD3 agonist -6.
Screening CC(C(O)c1ccc(O)cc1)N1CCC(Cc2ccccc2)CC1 (stereo not given) returned IL1B secr inh inconclusive, DRD3 antagonist -88*!, ATXN2 expr inh -6%, ATXN viability inactive and DRD3 agonist -91.
Screening O=c1[nH]cnc2scc(-c3ccc(-c4ccccc4)cc3)c12 returned IL1B secr inh -68*, DRD3 antagonist 11, ATXN2 expr inh 14%, ATXN viability inactive, DRD3 agonist 11 and a7 integrin act -9%.
O=C(CCSc1ccccc1)N1CCCC1 was read as IL1B secr inh 0, DRD3 antagonist -11, ATXN2 expr inh -16%, ATXN viability inactive, DRD3 agonist -11 and a7 integrin act 9%.
`CCOC(=O)C1=C(C)OC(N)=C(C#N)C1c1cc(F)ccc1F` (stereo not given) gave IL1B secr inh -66*, DRD3 antagonist 8, ATXN2 expr inh -11%, ATXN viability inconclusive, DRD3 agonist 3 and a7 integrin act -1%.
For Cc1cc(C)n(C(CC(=O)O)C(=O)O)n1 (stereo not given) the results were IL1B secr inh -3, DRD3 antagonist 18, ATXN2 expr inh -1%, ATXN viability inactive, DRD3 agonist -2 and a7 integrin act 0%.
Screening CCN1CCN(c2csc3ccc(Br)cc3c2=O)CC1 returned ATXN2 expr inh 13%, ATXN viability inactive and DRD3 agonist 7.
CC(=O)N1CCN(C(=S)NCc2ccccc2)CC1 was read as IL1B secr inh 31, DRD3 antagonist 11, ATXN2 expr inh 7%, ATXN viability inactive, DRD3 agonist 2 and a7 integrin act 15%.
For CN(C)CCCN(C(=O)c1ccco1)c1nc2cc3c(cc2s1)OCO3 the results were IL1B secr inh inconclusive, DRD3 antagonist -15, ATXN2 expr inh 14µM*, ATXN viability inactive, DRD3 agonist -3 and a7 integrin act -69%.
For CC1CCCN(C(=S)Nc2ccc(Nc3ccccc3)cc2)C1 (stereo not given) the results were IL1B secr inh -86*, DRD3 antagonist inconclusive, ATXN2 expr inh 4%, ATXN viability inactive, DRD3 agonist 0 and a7 integrin act 0%.
CCc1ccc(OC2(C)CCN(Cc3ccc4c(c3)OCCO4)C2)cc1 (stereo not given) was read as IL1B secr inh -11, DRD3 antagonist 11, ATXN2 expr inh -9%, ATXN viability inactive and DRD3 agonist -18.
For COc1ccc(C2NN=C(c3c[nH]c4ccccc34)C2O)cc1 (stereo not given) the results were IL1B secr inh -18, DRD3 antagonist -20, ATXN viability inactive, DRD3 agonist 0 and a7 integrin act -2%.
For CCN(CCN(C)C)C(=O)C1CCN(S(=O)(=O)c2c(C)noc2/C=C/c2ccccc2F)CC1 the results were IL1B secr inh -11, DRD3 antagonist -54*, ATXN viability inconclusive, DRD3 agonist -2 and a7 integrin act -4%.
Screening COC(=O)C(Cc1c[nH]c2ccccc12)NC(=O)c1ccccc1Br (stereo not given) returned IL1B secr inh 13, DRD3 antagonist -3, ATXN2 expr inh 3%, ATXN viability inactive, DRD3 agonist 2 and a7 integrin act -34%.
Screening COc1ccccc1NC(=O)Nc1ccc(-n2ccc(C(F)(F)F)n2)cc1 returned IL1B secr inh -71*, DRD3 antagonist inconclusive, ATXN2 expr inh 9%, ATXN viability inactive, DRD3 agonist -30 and a7 integrin act 21%.
CC(C#Cc1ccc2c(c1)COc1c3ccccc3nn1-2)OC(C)(C)C (stereo not given) was read as IL1B secr inh 18, DRD3 antagonist 82, ATXN2 expr inh 59%, ATXN viability inactive, DRD3 agonist 52* and a7 integrin act -10%.
Screening Cc1c(O)ccc(C(=O)CN2CCN(Cc3ccccc3)CC2)c1O returned IL1B secr inh 3, DRD3 antagonist -19, ATXN viability inactive, DRD3 agonist -14 and a7 integrin act 18%.

Screening data as filed in PubChem BioAssay.
